About 79,000 compounds went through this panel and 15% of them were active in at least one assay; those are over-represented in the sample as a whole. Values without a mark were called inactive. Calls of active or inactive are those of the source. No stated cut-off is given here; in the data, active means growth inhibition above about 70%; inactive means the rest.

The nature of this assay: NCI Yeast Anticancer Drug Screen. Data for the cln2 rad14 strain (AID 165).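 Further: 0% = growth equal to vehicle treated cultures.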 As to conditions: S. cerevisiae cln2 rad14 strain, at 50.0 µM, active compounds read high. The gist of the method: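 Strain: cln2 rad14 yeast, altered in cell cycle control and DNA damage repair. Read-out: growth inhibition vs vehicle.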
Take `CC(N)CN.CC(N)CN.[Cl-].[O]=[Os+2]=[O]` (stereo not given): the growth inhibition was 2.05%.
`O=C(Nc1ccccc1Cl)Oc1c(Cl)cc(S(=O)(=O)F)cc1Cl`: the growth inhibition is 32.6%.
As for `CC(=O)Nc1nc(CCl)cs1`, the growth inhibition is 5.55%.
Regarding `O/N=C1\CN2CCC1CC2`, the growth inhibition is 15.4%.
As to `Cc1c(OCC(=O)N/N=C/c2ccc(N(CCCl)CCCl)cc2)ccc2c(=O)c3ccccc3oc12`, the growth inhibition is -15.5%.
With `COc1ccccc1N=Nc1cccc[c]1[Hg][Cl]`, the growth inhibition was 98.7% (active).
With `CC1CC(C)(O)CC(C(O)CC2CC(=O)NC(=O)C2)C1=O` (stereo not given), the growth inhibition was 56.1%.
The figure for `Cc1nccc2c1[nH]c1ccc(Br)cc12` is -2%; for `CC(=O)C1(c2ccccc2)CCNCC1` it is 11.9%; for `CC(C)(C)OC(=O)NCC(=O)NC(CSC(c1ccccc1)c1ccccc1)C(=O)NCC(=O)O` (stereo not given) it is -6.35%.
Consider `CSCC(NP1(=O)SC(NN=C(C)C)=NC1(C)C)C(=O)O` (stereo not given), for which the growth inhibition was 20.3%.
Regarding `CCCCCCCC(=O)O.[Pb]`, the growth inhibition is 13.9%.
With `O=[N+]([O-])c1ccc(/C=C/c2ccc(Cl)c(S(=O)(=O)F)c2)c(Cl)c1`, the growth inhibition was 2.45%.
The figure for `CC(C)c1cc2c(cc1O)C1(C)CCCC(C)(C)C1CC2=O` (stereo not given) is 22.4%; for `CCCCCCCCCCBr` it is 25.1%; for `CC12OC1(C)C1C(=O)OCC1C2=O` (stereo not given) it is 3.95%.
The value for `NC(=O)c1ccc([As](=O)(O)O)cc1[N+](=O)[O-]` was -47.8%; that for `C=Cc1cc(OC)c2c(c1)c(=O)oc1c2cc(OC)c2c(O)ccc(C3OC(C(C)O)C(O)C3O)c21` (stereo not given) was 90.2% (active); that for `CN1C(=O)N(C)P1(Cl)(Cl)Cl` was -36.6%.
As for `Cc1cc(NC2=NCCO2)c2c(c1C)CCCC2`, the growth inhibition was 22.3%.
For the compound `CCCCCCCCCCCOP(=O)(OCC)OCC`, the growth inhibition was 99.5% (active).
Take `CC1C(c2ccccc2)OCCN1C` (stereo not given): the growth inhibition was -7.5%.
For the compound `O=[As](O)(O)c1ccc(F)cc1`, the growth inhibition was 14.6%.
Turning to `Cc1cc(N(CCCl)CCCl)ccc1CN1CCCN(Cc2ccc(N(CCCl)CCCl)cc2C)C1c1ccccc1O`, the growth inhibition is -4.5%.
For the compound `CN(C)P(=O)(N(C)C)N(C)CO`, the growth inhibition was 7.35%.
